Among the data in PubChem BioAssay (EPA / NIEHS) are outcome and AC50 values, retold here.

Assay [1] deals with Bile acid receptor (Homo sapiens) (UniProt Q96RI1). Description: ATG_IR1_CIS: Attagene CIS-FACTORIAL HepG2 Assay for human Nuclear Receptor Subfamily 1 Group H Member 4 (NR1H4), IR1 submotif (AID 2282946). Particulars: IR1 reporter transcription, actives raise or lower the signal. The procedure, abridged: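 Cells (human HepG2) carry transiently transfected cis-promoter reporter transcription units. Compounds are incubated 24 h, total RNA is reverse-transcribed and amplified, and labelled fragments are resolved by capillary electrophoresis. Curves use DMSO as baseline.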
Chain of Bile acid receptor (Homo sapiens) (Q96RI1 whole entry, looked up, the tested form may be a part): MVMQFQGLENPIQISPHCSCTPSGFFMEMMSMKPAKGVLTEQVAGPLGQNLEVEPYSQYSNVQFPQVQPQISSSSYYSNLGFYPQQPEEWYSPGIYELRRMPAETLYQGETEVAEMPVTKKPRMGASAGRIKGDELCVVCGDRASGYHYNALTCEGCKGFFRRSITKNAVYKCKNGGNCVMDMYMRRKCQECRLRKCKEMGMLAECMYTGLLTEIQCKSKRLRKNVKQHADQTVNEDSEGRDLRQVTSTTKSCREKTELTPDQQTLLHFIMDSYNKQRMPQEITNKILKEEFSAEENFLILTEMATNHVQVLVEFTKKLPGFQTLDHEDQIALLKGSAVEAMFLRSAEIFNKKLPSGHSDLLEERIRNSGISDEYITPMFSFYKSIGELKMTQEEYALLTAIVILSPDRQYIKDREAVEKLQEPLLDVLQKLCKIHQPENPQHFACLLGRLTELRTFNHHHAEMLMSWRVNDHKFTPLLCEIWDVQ

Assay [2] can be described thus: ATG_ISRE_CIS: Attagene CIS-FACTORIAL HepG2 Assay for human Interferon Regulatory Factor 1 (IRF1) binding to an Interferon-Stimulated Response Element (ISRE) (AID 2282948). Conditions: HepG2 ISRE cis-reporter (Attagene), mRNA transcription readout; actives raise or lower the signal. Summed up: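 Transiently transfected HepG2 cells carrying cis-element reporter units, dosed 24 hours. Reporter mRNA quantified by RT-PCR, fluorescent primer extension, HpaI digestion and capillary electrophoresis. Bidirectional fitting relative to DMSO.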

Assay [3] can be described thus: ATG_M_32_CIS: Attagene CIS-FACTORIAL HepG2 Assay for M32 Transcription Factor (Internal Marker) (AID 2282949).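 Note: background control marker of the multiplexed CIS panel rather than a real target.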 Conditions: HepG2 Attagene cis-factorial M32 reporter, mRNA; actives raise or lower the signal. Summed up:
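Fluorescent capillary electrophoresis peaks of HpaI-digested, FAM-labelled RT-PCR reporter products give the signal. Source: transiently transfected human liver HepG2 cells, 24 h after chemical dosing; bidirectional fitting against DMSO.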

Assay [4] is described as follows: ATG_M_06_CIS: Attagene CIS-FACTORIAL HepG2 Assay for M06 Transcription Factor (Internal Marker) (AID 2282950). Particulars: HepG2 Attagene CIS-FACTORIAL M06 internal marker reporter; actives raise or lower the signal. The procedure, abridged: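 Steps: transfect HepG2 with multiplexed cis-element reporter constructs; dose chemical 24 h; extract RNA with DNase treatment; reverse-transcribe, PCR-amplify, 6-FAM label, HpaI digest; separate fragments by capillary electrophoresis. Activity fitted both directions versus DMSO.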

Assay [5] concerns the target Hypoxia-inducible factor 1-alpha (Homo sapiens) (UniProt Q16665). Kind of assay: ATG_HIF1a_CIS: Attagene CIS-FACTORIAL HepG2 Assay for human Hypoxia Inducible Factor 1 (HIF1A) (AID 2282951). Particulars: HepG2 Attagene cis-factorial HIF1a reporter transcription; actives raise or lower the signal. Summed up: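 Activity is fitted in both directions relative to DMSO. Reporter transcripts are read by RT-PCR, fluorescent primer extension and capillary electrophoresis after 24 h chemical treatment. The cells are HepG2 carrying transiently transfected cis-element-driven reporter units responding to endogenous factors.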

For assay [6], the target named is Hepatocyte nuclear factor 6 (Homo sapiens) (UniProt Q9UBC0). Description: ATG_HNF6_CIS: Attagene CIS-FACTORIAL HepG2 Assay for human Hepatocyte Nuclear Factor 6 (HNF6) (AID 2282952). Conditions: HepG2 Attagene cis-factorial HNF6 reporter transcription; actives raise or lower the signal. Summed up:
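HepG2, transient MRTU transfection (cis promoters); 24 h chemical exposure; total RNA → oligo(dT) RT → PCR → 6-FAM labelling → HpaI cut → CE; bidirectional fit vs DMSO.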

Assay [7] can be described thus: ATG_MRE_CIS: Attagene CIS-FACTORIAL HepG2 Assay for human Metal Responsive Element (MRE) (AID 2282954). Conditions: HepG2 MRE cis-reporter transcription, Attagene multiplex; actives raise or lower the signal. The procedure, abridged:
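Transient MRTU transfection of HepG2 (FuGene 6); 24 h dosing; total RNA → oligo(dT) RT, PCR, 6-FAM primer extension, HpaI cut, CE. Bidirectional fit vs DMSO.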

Assay [8] can be described thus: ATG_PBREM_CIS: Attagene CIS-FACTORIAL HepG2 Assay for human Phenobarbital-responsive Enhancer Module (PBREM) (AID 2282955). Conditions: HepG2 PBREM cis-reporter, Attagene multiplexed transcription; actives raise or lower the signal. The procedure, abridged:
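Endogenous transcription factor activity was read from reporter transcripts in transiently transfected human HepG2 liver cells after 24 h dosing. RT-PCR products were fluorescently labelled, HpaI-cut and sized by capillary electrophoresis; activity fitted bidirectionally against DMSO baseline.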

Assay [9] deals with Heat shock factor protein 1 (Homo sapiens) (UniProt Q00613). Kind of assay: ATG_HSE_CIS: Attagene CIS-FACTORIAL HepG2 Assay for human Heat Shock Transcription Factor 1 (HSE) (AID 2282953). Conditions: HepG2 HSE cis-reporter, Attagene RNA transcription; actives raise or lower the signal. Summed up:
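Cells were transfected with cis-element-driven reporter constructs, dosed for 24 h, then total RNA was reverse-transcribed and reporter cDNA amplified, FAM-labelled and digested with HpaI. Fragments were resolved by capillary electrophoresis; gain or loss was fitted against DMSO.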

Assay [10] is described as follows: ATG_GRE_CIS: Attagene CIS-FACTORIAL HepG2 Assay for human Glucocorticoid Response Elements (GRE) (AID 2282947). Particulars: HepG2 GRE cis-reporter, Attagene multiplex mRNA; actives raise or lower the signal. Summed up:
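Transient MRTU transfection of human HepG2 liver cells; cis-regulated reporters report endogenous factors. 24 h dosing → RNA isolation → RT-PCR → 6-FAM primer extension → HpaI cut → CE fragment analysis. Bidirectional fit, DMSO negative control.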

Activity calls are given as the source filed them. Rule for the calls: active = hit-call score of the fitted dose curve at least 0.9, where 1 is the maximum; inactive = score below 0.9.

Chain of Heat shock factor protein 1 (Homo sapiens) (Q00613 whole entry, looked up, the tested form may be a part): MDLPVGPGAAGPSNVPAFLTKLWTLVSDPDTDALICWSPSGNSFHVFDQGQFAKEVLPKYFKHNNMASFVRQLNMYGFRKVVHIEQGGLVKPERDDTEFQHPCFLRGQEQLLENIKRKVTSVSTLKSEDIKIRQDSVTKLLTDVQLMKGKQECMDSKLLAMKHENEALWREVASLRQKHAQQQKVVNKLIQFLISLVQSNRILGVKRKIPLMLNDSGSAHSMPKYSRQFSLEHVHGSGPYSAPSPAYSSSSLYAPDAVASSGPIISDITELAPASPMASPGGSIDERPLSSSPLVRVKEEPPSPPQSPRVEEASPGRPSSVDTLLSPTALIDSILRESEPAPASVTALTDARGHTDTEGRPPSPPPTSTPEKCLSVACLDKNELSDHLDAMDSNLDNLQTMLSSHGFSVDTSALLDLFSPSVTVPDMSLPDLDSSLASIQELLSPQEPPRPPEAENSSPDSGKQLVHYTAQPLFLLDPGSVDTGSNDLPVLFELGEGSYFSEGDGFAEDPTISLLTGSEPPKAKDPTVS
Chain of Hepatocyte nuclear factor 6 (Homo sapiens) (Q9UBC0 whole entry, looked up): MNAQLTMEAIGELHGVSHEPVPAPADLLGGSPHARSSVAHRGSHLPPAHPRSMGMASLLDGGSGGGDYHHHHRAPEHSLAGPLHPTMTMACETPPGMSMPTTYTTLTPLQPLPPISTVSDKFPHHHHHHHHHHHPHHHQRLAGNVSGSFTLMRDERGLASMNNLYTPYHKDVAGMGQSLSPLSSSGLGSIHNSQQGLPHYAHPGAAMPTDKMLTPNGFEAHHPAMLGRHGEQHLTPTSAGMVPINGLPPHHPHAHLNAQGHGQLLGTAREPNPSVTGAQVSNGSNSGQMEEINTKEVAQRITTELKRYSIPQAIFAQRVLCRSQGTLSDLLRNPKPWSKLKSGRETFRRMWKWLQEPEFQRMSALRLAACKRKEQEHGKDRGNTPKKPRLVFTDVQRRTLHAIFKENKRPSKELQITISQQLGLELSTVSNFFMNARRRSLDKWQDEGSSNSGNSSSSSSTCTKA
Chain of Hypoxia-inducible factor 1-alpha (Homo sapiens) (Q16665 whole entry, looked up): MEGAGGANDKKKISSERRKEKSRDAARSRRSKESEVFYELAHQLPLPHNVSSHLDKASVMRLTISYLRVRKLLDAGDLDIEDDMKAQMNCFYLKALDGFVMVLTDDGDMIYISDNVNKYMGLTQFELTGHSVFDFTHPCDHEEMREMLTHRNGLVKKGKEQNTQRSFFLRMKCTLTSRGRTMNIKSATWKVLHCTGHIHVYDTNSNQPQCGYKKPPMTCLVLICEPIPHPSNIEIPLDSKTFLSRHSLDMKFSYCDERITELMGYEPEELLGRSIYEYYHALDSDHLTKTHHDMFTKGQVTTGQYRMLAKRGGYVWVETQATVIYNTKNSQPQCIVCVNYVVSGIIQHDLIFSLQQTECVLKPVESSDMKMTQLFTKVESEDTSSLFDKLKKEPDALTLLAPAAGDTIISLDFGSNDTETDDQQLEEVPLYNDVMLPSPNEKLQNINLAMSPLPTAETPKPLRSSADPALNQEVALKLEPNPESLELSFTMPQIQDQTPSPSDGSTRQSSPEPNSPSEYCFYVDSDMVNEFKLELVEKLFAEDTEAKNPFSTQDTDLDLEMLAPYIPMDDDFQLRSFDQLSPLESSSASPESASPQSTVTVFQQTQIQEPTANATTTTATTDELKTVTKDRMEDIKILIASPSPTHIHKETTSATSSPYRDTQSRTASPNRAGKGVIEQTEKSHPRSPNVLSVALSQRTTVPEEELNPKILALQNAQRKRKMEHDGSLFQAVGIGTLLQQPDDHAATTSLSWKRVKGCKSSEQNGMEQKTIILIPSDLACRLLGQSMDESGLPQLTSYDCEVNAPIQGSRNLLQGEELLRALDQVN

As for `O=C1NC(=O)c2ccccc21`, the compound was called inactive in assay [1], in assay [2], in assay [3], in assay [4], in assay [5] and in assay [6]. Also, the compound was classed as inactive in assay [7] and in [8].

Take `CN(C)CCOCCN(C)C`: the call in assay [1], in [2], in assay [3], in [4], in assay [6] and in [9] was inactive. Moreover, the outcome in assay [7] and in assay [8] was inactive.

Take `CC(C)(C)c1n[nH]c(=S)n(N)c1=O`: the call in assay [10], in [2], in [3], in [4], in [5] and in [6] was inactive. For the same compound, the result in [9] and in assay [8] was inactive.

Regarding `CCCCCCCCCCC(CO)CCCCCCCC` (stereo not given), the compound was called inactive in [10], in [2], in assay [3], in [4], in [5] and in [6]. Also, the compound was called inactive in assay [9] and in assay [8].

As for `COc1cc(C=O)ccc1OC(=O)C(C)C`, the result in assay [10], in assay [2], in assay [3], in assay [4], in assay [5] and in [6] was inactive. Further, the call in assay [9] and in [7] was inactive.

Regarding `C=CC(=O)OCCOCCOCC`, the call in [10], in assay [2], in assay [3], in assay [4], in assay [5] and in assay [6] was inactive. In addition, the compound was classed as inactive in [7].

`CC1(C)[C@@H]2CC[C@@]1(C)[C@H](O)C2`: the result in assay [10], in [2], in assay [3], in [4], in assay [6] and in assay [9] was inactive. In addition, the compound was classed as inactive in [7] and in assay [8]. In assay [5], the AC50 is 100 µM (active).

On to `CCCC1CCC(=O)O1` (stereo not given), for which the outcome in assay [10], in [2], in [3], in assay [4], in assay [5] and in assay [6] was inactive. The compound was called inactive in assay [9], in assay [7] and in [8].
